According to the supplement of paper PMC11732987, “Enantioselective OTUD7B fragment discovery through chemoproteomics screening and high-throughput optimisation” (Communications Chemistry, 2025):

What was measured:
Experiment in all cases: log2 ratio of Biotin-Ahx-Ub-VS probe labelling (fragment/DMSO); higher = less target engagement (more negative = stronger competition), active = hit call of the paper (q ≤ 0.05, log2 ratio ≤ -1)
Conditions in all cases: compound concentration: 200 uM; treatment time: 3 h
USP34 = USP34 (UniProt Q70CQ2)
USP34, sequence (Q70CQ2 whole entry, the tested form may be a part): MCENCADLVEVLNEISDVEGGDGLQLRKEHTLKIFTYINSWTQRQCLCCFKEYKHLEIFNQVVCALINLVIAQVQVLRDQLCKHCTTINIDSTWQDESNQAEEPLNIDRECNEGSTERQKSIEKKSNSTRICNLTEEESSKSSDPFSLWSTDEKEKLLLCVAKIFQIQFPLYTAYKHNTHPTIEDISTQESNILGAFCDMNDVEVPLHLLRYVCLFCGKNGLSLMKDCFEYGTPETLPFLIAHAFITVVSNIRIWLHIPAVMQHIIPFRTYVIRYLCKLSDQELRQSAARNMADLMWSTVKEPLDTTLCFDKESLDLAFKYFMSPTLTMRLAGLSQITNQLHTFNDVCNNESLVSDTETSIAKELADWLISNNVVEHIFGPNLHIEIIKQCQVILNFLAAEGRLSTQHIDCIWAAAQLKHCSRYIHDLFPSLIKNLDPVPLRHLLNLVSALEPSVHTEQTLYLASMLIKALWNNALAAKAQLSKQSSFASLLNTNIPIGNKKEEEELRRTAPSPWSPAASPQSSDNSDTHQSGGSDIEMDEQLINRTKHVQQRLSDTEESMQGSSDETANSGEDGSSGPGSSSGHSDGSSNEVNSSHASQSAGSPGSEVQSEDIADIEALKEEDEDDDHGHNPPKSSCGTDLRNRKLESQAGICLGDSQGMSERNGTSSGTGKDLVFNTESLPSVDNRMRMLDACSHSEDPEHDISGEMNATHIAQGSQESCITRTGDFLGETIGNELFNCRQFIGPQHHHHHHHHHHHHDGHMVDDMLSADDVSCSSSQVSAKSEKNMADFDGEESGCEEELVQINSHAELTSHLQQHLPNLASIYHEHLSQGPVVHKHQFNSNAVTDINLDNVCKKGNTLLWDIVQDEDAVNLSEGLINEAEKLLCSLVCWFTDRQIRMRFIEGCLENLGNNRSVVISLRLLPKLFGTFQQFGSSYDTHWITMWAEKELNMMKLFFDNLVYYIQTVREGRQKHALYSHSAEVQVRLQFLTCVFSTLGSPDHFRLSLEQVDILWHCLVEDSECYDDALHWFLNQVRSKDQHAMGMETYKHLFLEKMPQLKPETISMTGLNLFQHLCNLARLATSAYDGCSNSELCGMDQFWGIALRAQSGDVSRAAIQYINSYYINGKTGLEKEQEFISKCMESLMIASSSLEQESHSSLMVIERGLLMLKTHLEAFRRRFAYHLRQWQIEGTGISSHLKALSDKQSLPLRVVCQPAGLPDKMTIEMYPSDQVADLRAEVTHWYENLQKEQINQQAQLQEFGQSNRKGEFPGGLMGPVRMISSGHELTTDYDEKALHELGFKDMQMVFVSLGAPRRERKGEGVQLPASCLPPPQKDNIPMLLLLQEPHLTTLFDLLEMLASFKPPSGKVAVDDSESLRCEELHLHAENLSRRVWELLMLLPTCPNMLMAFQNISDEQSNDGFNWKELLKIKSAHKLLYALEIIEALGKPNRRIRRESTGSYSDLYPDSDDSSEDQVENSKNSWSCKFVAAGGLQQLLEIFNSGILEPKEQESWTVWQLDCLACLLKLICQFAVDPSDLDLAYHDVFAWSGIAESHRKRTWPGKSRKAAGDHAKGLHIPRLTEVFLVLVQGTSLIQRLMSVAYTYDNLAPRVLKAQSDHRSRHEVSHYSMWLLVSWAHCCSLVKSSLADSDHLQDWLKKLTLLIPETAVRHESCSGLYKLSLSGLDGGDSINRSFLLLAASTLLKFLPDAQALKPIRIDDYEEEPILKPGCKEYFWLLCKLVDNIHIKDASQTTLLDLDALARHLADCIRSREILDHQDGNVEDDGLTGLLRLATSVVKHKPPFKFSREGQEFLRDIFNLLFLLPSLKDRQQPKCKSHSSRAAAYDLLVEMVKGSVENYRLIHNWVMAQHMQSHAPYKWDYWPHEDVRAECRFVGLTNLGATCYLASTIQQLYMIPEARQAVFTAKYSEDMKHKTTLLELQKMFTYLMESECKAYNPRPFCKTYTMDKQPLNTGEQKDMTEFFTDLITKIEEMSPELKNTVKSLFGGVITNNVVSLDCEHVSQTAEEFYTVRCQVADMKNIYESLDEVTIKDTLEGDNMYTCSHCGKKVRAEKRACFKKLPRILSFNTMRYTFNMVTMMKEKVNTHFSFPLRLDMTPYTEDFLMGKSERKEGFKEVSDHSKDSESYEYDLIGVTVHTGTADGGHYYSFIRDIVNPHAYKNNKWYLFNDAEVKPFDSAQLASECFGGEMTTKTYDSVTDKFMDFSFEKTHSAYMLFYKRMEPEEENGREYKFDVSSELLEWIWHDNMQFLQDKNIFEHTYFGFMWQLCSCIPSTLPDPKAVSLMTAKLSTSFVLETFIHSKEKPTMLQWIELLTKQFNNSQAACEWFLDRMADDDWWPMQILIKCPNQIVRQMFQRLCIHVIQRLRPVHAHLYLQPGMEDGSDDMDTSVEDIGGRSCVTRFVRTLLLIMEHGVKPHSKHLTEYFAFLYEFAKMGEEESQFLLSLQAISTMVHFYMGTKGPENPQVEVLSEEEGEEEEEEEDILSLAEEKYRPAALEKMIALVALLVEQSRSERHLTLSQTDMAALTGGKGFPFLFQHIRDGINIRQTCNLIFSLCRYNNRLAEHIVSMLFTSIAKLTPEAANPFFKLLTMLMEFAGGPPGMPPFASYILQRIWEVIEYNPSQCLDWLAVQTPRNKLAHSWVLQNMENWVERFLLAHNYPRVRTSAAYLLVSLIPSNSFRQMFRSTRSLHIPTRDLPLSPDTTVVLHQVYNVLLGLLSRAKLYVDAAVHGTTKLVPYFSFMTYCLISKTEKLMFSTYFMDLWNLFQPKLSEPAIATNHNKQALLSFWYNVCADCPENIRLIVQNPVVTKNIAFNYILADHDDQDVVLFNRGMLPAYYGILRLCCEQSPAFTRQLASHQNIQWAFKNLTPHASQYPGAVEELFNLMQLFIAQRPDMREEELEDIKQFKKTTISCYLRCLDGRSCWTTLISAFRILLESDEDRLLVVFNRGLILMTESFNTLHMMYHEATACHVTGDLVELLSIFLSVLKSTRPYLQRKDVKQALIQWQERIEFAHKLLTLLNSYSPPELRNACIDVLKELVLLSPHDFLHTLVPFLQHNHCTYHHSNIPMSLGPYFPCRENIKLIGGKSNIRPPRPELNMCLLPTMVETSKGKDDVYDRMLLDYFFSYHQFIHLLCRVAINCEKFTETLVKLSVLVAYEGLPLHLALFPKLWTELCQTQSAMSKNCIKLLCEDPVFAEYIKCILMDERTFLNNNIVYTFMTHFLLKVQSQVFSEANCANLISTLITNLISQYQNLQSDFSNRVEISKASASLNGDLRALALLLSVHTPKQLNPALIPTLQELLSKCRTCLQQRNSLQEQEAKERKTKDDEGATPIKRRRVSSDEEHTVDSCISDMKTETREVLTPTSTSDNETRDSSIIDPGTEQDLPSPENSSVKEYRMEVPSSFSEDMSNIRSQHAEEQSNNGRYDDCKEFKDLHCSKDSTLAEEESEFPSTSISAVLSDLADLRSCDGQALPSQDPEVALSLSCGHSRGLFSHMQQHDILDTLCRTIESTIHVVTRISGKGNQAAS
Procedure, shortened: (§1)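 Triplicate samples of HEK293T lysate, 495 µg each, received fragment at 200 µM or vehicle for 3 h, followed by Biotin-Ahx-Ub-VS (0.5 µM final) for 1 h. After NeutrAvidin enrichment of labelled DUBs and LysC/trypsin digestion, peptides were run by diaPASEF LC-MS/MS. The values are average log2 fragment/vehicle ratios from global-median-normalised Spectronaut label-free quantities, tested by unpaired t-test on proteins having ≥2 unique peptides.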

USP36 = target: T1, USP36 (UniProt Q9P275)
T1 sequence (whole entry): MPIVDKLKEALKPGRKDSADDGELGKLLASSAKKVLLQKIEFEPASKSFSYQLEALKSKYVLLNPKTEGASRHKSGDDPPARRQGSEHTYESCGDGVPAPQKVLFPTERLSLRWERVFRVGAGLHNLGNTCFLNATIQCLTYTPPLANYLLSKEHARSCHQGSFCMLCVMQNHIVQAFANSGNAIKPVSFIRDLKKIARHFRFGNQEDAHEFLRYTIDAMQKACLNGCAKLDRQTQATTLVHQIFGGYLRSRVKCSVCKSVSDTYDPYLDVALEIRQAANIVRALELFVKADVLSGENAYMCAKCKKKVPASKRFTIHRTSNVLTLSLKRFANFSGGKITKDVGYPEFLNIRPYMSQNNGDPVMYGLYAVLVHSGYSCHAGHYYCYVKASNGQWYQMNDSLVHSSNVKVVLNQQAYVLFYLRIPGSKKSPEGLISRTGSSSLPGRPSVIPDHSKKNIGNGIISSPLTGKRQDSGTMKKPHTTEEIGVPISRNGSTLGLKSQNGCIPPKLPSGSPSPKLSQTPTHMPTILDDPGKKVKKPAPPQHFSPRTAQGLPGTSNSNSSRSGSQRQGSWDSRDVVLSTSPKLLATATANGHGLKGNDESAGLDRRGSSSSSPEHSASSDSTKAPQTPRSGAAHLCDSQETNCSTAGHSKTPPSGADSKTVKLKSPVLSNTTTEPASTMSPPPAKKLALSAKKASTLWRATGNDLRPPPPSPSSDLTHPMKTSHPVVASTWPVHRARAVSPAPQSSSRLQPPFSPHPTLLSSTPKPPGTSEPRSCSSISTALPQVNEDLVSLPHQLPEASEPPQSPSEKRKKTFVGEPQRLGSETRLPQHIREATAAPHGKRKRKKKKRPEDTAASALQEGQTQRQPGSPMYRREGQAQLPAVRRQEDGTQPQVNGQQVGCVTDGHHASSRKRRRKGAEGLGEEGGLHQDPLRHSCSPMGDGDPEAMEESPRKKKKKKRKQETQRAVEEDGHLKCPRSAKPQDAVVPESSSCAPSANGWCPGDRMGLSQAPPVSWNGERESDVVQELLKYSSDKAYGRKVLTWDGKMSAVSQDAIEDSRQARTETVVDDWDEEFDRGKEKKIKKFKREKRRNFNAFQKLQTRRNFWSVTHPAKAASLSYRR
Procedure, shortened: as §1

USP38 = target: T2, USP38 (UniProt Q8NB14)
T2 sequence (whole entry): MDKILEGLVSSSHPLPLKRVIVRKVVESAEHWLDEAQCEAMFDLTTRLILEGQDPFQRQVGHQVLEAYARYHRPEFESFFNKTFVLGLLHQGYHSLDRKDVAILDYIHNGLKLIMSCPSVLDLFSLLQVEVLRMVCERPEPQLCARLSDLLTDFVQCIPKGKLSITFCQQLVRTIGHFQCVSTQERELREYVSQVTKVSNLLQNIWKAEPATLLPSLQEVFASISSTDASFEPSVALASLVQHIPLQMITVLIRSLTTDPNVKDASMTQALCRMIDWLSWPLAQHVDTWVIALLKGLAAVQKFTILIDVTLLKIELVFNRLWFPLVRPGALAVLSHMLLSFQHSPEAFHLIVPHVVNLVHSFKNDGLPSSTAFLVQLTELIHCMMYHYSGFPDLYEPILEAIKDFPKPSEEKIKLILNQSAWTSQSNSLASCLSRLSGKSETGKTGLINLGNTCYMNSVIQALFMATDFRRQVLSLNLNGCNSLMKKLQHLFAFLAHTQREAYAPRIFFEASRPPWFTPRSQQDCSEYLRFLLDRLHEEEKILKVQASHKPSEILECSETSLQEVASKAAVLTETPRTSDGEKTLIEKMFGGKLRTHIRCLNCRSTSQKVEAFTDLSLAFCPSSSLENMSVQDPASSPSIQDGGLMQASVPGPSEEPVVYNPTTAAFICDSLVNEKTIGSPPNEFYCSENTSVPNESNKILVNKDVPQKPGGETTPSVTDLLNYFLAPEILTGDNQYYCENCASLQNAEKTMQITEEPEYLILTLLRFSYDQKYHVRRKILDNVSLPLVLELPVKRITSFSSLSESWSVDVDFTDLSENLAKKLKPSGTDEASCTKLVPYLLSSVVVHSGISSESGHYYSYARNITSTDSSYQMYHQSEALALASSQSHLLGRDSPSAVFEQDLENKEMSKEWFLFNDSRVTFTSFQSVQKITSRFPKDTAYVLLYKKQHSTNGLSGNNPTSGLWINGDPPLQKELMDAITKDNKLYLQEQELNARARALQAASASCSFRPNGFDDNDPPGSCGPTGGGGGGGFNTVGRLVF
Procedure, shortened: as §1

USP39 = target: T3, USP39 (UniProt Q53GS9)
T3 sequence (whole entry): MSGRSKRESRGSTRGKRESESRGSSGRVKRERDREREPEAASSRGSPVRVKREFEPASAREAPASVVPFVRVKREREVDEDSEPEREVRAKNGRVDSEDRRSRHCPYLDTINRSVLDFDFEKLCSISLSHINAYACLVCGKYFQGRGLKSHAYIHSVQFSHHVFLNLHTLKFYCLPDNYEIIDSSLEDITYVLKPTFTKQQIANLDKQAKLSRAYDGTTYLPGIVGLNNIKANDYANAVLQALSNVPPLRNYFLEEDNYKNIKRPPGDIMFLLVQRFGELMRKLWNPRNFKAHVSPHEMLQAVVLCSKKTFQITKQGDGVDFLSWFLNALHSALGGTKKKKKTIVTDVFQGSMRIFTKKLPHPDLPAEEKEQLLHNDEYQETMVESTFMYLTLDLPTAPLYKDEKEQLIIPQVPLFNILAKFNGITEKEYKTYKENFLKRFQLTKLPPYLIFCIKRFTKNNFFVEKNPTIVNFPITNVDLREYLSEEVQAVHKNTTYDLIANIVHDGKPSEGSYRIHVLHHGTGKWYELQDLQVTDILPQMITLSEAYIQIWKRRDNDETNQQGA
Procedure, shortened: as §1

USP4 = target: T4, USP4 (UniProt Q13107)
T4 sequence (whole entry): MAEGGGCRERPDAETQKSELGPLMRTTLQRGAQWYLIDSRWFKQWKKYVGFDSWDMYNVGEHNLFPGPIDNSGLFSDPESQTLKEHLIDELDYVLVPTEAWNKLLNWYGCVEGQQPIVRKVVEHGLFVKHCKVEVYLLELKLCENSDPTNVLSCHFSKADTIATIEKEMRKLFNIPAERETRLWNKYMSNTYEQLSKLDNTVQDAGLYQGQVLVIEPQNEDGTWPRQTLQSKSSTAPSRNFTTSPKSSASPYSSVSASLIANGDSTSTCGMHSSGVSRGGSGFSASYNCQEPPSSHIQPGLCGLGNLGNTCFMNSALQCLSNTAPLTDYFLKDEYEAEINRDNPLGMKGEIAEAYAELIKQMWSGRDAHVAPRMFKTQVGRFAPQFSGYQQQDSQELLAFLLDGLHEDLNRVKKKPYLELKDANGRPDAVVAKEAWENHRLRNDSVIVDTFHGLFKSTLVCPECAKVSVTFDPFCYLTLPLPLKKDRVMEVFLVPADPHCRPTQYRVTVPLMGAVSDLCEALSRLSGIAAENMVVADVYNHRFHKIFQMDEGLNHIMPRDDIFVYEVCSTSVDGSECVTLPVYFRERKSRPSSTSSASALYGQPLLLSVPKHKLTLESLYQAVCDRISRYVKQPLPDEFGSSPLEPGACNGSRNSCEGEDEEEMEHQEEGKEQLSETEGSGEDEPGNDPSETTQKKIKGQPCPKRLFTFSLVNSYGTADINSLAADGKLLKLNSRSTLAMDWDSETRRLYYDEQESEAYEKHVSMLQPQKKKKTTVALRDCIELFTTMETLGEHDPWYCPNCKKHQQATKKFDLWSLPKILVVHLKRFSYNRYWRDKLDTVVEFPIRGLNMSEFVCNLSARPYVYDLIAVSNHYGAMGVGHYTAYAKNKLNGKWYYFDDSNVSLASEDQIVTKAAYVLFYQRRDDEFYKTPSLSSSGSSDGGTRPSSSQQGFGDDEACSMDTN
Procedure, shortened: as §1

Measured: log2 ratio of Biotin-Ahx-Ub-VS probe labelling

O=C(CCl)Nc1ccccc1C(F)(F)F
inactive: USP34 -0.296 | USP36 0.187 | USP38 -0.0183 | USP39 0.198 | USP4 -0.1
